Data published in PubChem BioAssay (NCATS).
Inconclusive results are not listed. Calls follow the shape of the dose curve; as a rule, active = well fitted inhibition curve with a large enough effect; inconclusive = small, poorly fitted or top-dose-only effect; inactive = no such curve, though single readings can be large or run the other way.

Test: Primary qHTS for small molecule stabilizers of the endoplasmic reticulum resident proteome: Secreted ER Calcium Modulated Protein (SERCaMP) assay (AID 1508630)
Settings: SH-SY5Y GLuc-SERCaMP (Gaussia luciferase released on ER calcium loss) secretion, thapsigargin, luminescence; series mostly up to 38.4 µM; activity change, negative = inhibition: at the top concentration
Procedure, shortened: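 GLuc-SERCaMP-expressing SH-SY5Y cells, pretreated 16 h with compound, are challenged with thapsigargin to empty ER calcium stores; after 4 h, coelenterazine is added directly to the medium and luminescence is imaged.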
% is scaled to controls: 0 for no effect and ±100 for the full control effect.

Activity change, negative = inhibition, inactive:
N#Cc1cccc(-c2nc3cnc(N4CCOCC4)nc3n(C3CC3)c2=O)c1 5.28%
CCNc1ncc2nc(-c3cc(F)cc(F)c3)c(=O)n(C)c2n1 1.61%
CC(=O)NCCNc1ccnc(-c2ccccc2C(F)(F)F)n1 21.1%
CCNc1ncc2nc(-c3cc(F)cc(F)c3)c(=O)n(C[C@H]3CCCO3)c2n1 -2.2%
COc1cccc(-c2cncnc2N(C)Cc2ccco2)c1 28%
COc1ccccc1-c1ccc2ncnc(NC3CCNCC3)c2c1 -19.1%
O=c1cnc2cnc(N3CCOCC3)nc2n1C1CC1 22.1%
CCNc1ncc2nc(C)c(=O)n(-c3ccc(OC)cc3)c2n1 13.4%
CCNc1ncc2nc(C)c(=O)n(Cc3cccs3)c2n1 -9.99%
Cn1c(=O)c(-c2cccs2)nc2cncnc21 -2.26%
CN(C)c1ncc2ncc(=O)n(C3CC3)c2n1 43.8%
CCNc1ncc2nc(C)c(=O)n(Cc3ccc(F)cc3)c2n1 44.2%
CN(C)C(=O)c1ccc(-c2nc(NC3CCNCC3)c3ccccc3n2)cc1 18%
COc1ccccc1CNc1ncncc1-c1cccnc1 -16.1%
COc1cccc(Nc2ncc3nc(C)c(=O)n(C)c3n2)c1 -23.4%
Cc1cnc(CNc2ncncc2-c2cccc(C#N)c2)cn1 45.3%
Cc1nc2cnc(Nc3ccccc3)nc2n(C2CC2)c1=O 4.04%
CCNc1ncc2nc(C)c(=O)n(C3CC3)c2n1 -18.8%
CCNc1ncc2nc(-c3cn(C)c4ccccc34)c(=O)n(-c3ccc(OC)cc3)c2n1 -14.8%
CN(C)C(=O)c1ccc(-c2cncnc2N2CCNCC2)cc1 0.434%
Cc1noc(C)c1-c1ccc2ncnc(NC3CCNCC3)c2c1 46.7%
CCNc1ncc2nc(C)c(=O)n(C)c2n1 -4.29%
COc1ccc(CNc2ncncc2-c2cccnc2)c(OC)c1 17.8%
COc1ccc(-n2c(=O)cnc3cnc(N4CCOCC4)nc32)cc1 10.2%
Fc1ccc(Nc2ncncc2-c2ccoc2)cc1 -10.1%
Cn1c(=O)cnc2cnc(OCc3ccccc3)nc21 13%
COc1cccc(Nc2ncc3nc(C)c(=O)n(CCc4ccccc4)c3n2)c1 -28.3%
COc1ccc2[nH]cc(CCNc3ncncc3-c3c(C)noc3C)c2c1 -9.48%
Cc1noc(C)c1-c1cc(Nc2ccccc2)ncn1 23.8%
COc1ccc(Oc2ncc3ncc(=O)n(C)c3n2)cc1 -7.47%
COCCNc1cc(-c2ccccc2C)ncn1 14%
CS(=O)(=O)Nc1cccc(-c2cncnc2Nc2ccc(F)cc2)c1 8.91%
c1ccc2c(NC3CCNCC3)nc(-c3ccoc3)nc2c1 4.64%
c1csc(CNc2cc(-c3ccoc3)ncn2)c1 -5.17%
COc1ccc(CNc2cc(-c3ccoc3)ncn2)c(OC)c1 15.9%
O=c1cnc2cnc(Nc3ccccc3)nc2n1Cc1ccc(F)cc1 -23.8%
Fc1ccc(Nc2ccnc(-c3ccoc3)n2)cc1 8.51%
COc1ccccc1-c1cc(NCc2ccccc2)ncn1 46.6%
N#Cc1cccc(-c2cncnc2NCc2cccs2)c1 -14%
CNc1cc(-c2c(C)noc2C)ncn1 -5.89%
